From PubChem BioAssay AID651871 (Sanford-Burnham Center for Chemical Genomics, 2012)
Several values for one entry are separate records, joined by “and”; a condition that tells them apart may be missing. Identical values can stand only once.

These molecules were tested on HL-1 (assay: protection of cardiomyocytes from stress damage, SAR follow-up, cell-based, panel, H9c2 and HL-1, ATP luminescence, set 2 (AID 651871;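 further: cells exposed to stressor for 2 h before ATP readout; reference of the scale not given here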)). Conditions: H9c2/HL-1 cardiomyocytes, 2-deoxyglucose stress, with 2-deoxyglucose, run 5, at 79 µM (top of the series).
`COc1ccc2nc(-c3cc(OC)c(OC)c(OC)c3)cc(C(=O)NCC(=O)Nc3ccc(C(C)=O)cc3)c2c1` gave an activity (protection/inhibition) of 55.8%. For `CCOC(=O)c1cccc(NC(=O)CNC(=O)c2cc(-c3cc(OC)c(OC)c(OC)c3)nc3ccccc23)c1`, the activity (protection/inhibition) was 51.1%. In the case of `COc1ccc2c(c1OC)C(=O)N1c3ccccc3C(=O)N(Cc3cccc(Cl)c3Cl)C21` (stereo not drawn), the activity (protection/inhibition) is reported as 43.8% and -9.92%.
